TDP1 cell CPT – qHTS for Inhibitors of human tyrosyl-DNA phosphodiesterase 1 (TDP1): qHTS in cells in presence of CPT; chicken DT40 Tdp1-/-;hTDP1 cells + 20 nM CPT, ATP luminescence, 48 h; Potency, µM (series often up to 46.2 µM), for inactives: at the highest dose activity change, negative = growth inhibition, actives largely listed as inhibitors; 12% of 420,000 active; also: potency is read from the fitted curve at half-maximal effect; % is scaled to controls: 0 for no effect and ±100 for the full control effect; nearly all actives have a fitted effect of over 55% in size
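Chicken DT40 Tdp1-/- cells complemented with human TDP1, 400 cells/well, exposed to compounds plus 20 nM camptothecin for at least 48 h at 37 C; viability read as ATP content by CellTiter-Glo luminescence.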
ClpP mod – qHTS Assay for Activators of ClpP; 1.9% of 340,000 active; Potency, µM (series often up to 57.5 µM), inactives show at the highest dose activity change, negative = active; purified B. subtilis ClpP, FRET peptide cleavage, 20 min; ATP-dependent Clp protease proteolytic subunit (Bacillus subtilis (strain 168)), P80244; active = well fitted falling curve with a large enough effect; inconclusive = small, poorly fitted or top-dose-only effect; inactive = no such curve, though single readings can be large or run the other way; also: potency is read from the fitted curve at half-maximal effect; the source files actives as falling curves though it sought activators and does not explain the sign; nearly all actives have a fitted effect of over 65% in size
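FRET quenching reversal measured ClpP activation: 10 microg/mL B. subtilis ClpP at pH 8 with the FRET-FV decapeptide, read at 430 nm after 320 nm excitation. The 20-min minus 0-min signal was scaled between DMSO/no-enzyme wells and ADEP (5.8 microM final).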
IL1B secr inh – qHTS for Inhibitors of Inflammasome Signaling: IL-1-beta AlphaLISA Primary Screen; AID 743279, 2014; 4.7% of 360,000 active; activity change, % at 57.5 µM; THP-1 LPS/ATP IL-1B secretion, AlphaLISA, 16 h; active compounds read low; in the data active = activity change below about -50%; inconclusive = mostly about -30% to -49%; also: % is scaled to controls: 0 for no effect and ±100 for the full control effect
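THP-1 cells pretreated 1 hr with compounds (up to 57.5 uM final), then stimulated with LPS (250 ng/mL final) plus ATP (1.25 mM final); secreted IL-1B measured by AlphaLISA after 16 hr, decreased signal indicating inhibition.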
TDP1 cell noCPT – qHTS for Inhibitors of human tyrosyl-DNA phosphodiesterase 1 (TDP1): qHTS in cells in absence of CPT | Potency, µM (doses to about 46.2 µM), inactives show top-dose activity change, negative = growth inhibition, hits mostly inhibitors | 15% of 420,000 active | DT40 Tdp1-/- hTDP1 cells, no CPT, ATP luminescence, 48 h; also: potency is read from the fitted curve at half-maximal effect; % is scaled to controls: 0 for no effect and ±100 for the full control effect; nearly all actives have a fitted effect of over 55% in size
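Stably hTDP1-transfected Tdp1-null chicken DT40 cells were treated with library compounds minus camptothecin and grown for at least 48 hr at 37 °C, after which cellular ATP was quantified by luminescence.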
DRD3 agonist – qHTS of D3 Dopamine Receptor Agonist: qHTS; D(3) dopamine receptor (Homo sapiens), P35462; D3R DiscoveRx beta-arrestin cells, luminescence, 90 min; max activation, %; 0.58% of 410,000 active; in the data active = max activation above about 30%; also: 0% is about no effect
Target sequence (P35462 whole entry, looked up): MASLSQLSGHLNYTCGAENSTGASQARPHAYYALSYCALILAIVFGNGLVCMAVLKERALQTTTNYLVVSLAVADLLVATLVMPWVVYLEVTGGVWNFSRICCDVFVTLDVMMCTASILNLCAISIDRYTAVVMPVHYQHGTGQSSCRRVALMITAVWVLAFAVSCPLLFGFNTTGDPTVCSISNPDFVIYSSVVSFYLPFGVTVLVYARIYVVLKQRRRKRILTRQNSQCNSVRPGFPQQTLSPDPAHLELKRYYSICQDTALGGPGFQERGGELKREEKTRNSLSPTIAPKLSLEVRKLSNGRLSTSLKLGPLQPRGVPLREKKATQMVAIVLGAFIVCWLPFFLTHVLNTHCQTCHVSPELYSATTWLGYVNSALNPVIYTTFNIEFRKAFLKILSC
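Agonist-mode cell screen: cells plated at 1500/well and incubated overnight at 37 °C, then exposed to library compounds for 90 min at 37 °C. Detection reagent was added for 30–60 min at room temperature, and luminescence was read.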
DRD3 antagonist – qHTS of D3 Dopamine Receptor Antagonist: qHTS | D(3) dopamine receptor (Homo sapiens), P35462 | D3R cells, DiscoveRx beta-arrestin luminescence, antagonist mode; active compounds read low | max response, negative = inhibition, % | 2.5% of 360,000 active; in the data active = max response below about -50%; inconclusive = no clear call, values can overlap the other calls; also: % is scaled to controls: 0 for no effect and ±100 for the full control effect
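Cells expressing the human receptor were seeded at 1500 cells/well, incubated overnight at 37 degrees C in 5% CO2, then exposed to library compounds with dopamine controls for 90 minutes at 37 degrees C before luminescent detection.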
The depositor's hits bear a star. An excerpt weighted towards active compounds, which were near 21% of everything screened. Unless noted, calls follow the shape of the dose curve; as a rule, active = well fitted inhibition curve with a large enough effect; inconclusive = small, poorly fitted or top-dose-only effect; inactive = flat fitted curve, though single readings scatter.

Screening O=C(Nc1nnc([C@@H]2C[C@H](O)[C@@H](CO)O2)s1)Nc1cccc2c1CCCC2 returned TDP1 cell CPT -5.8%, ClpP mod -4.1%, IL1B secr inh 14.8, TDP1 cell noCPT -12.9%, DRD3 agonist 8.8 and DRD3 antagonist -1.3.
For Cc1ccc(N/C(C(Cl)=C(Cl)Cl)=C(/Cl)[N+](=O)[O-])c(C)c1 the results were TDP1 cell CPT 23.1µM*, ClpP mod 1.9%, IL1B secr inh -18.5, TDP1 cell noCPT 16.4µM*, DRD3 agonist -2.8 and DRD3 antagonist 1.1.
Screening Cc1ccc(C(O)c2ncc(-c3ccc4ccccc4c3)[nH]2)c(C)c1 (stereo not drawn) returned TDP1 cell CPT inconclusive, ClpP mod 4.2%, IL1B secr inh -1.5, TDP1 cell noCPT -27.7%, DRD3 agonist 0.4 and DRD3 antagonist 23.1.
For COc1ccc(/C=N/Nc2ncnc3c2[nH]c2ccc(C)cc23)c(OC)c1OC the results were TDP1 cell CPT inconclusive, IL1B secr inh 55.5, TDP1 cell noCPT 14.6µM*, DRD3 agonist 11.9 and DRD3 antagonist 11.6.
Screening COC(=O)c1c(C(=O)c2ccc(Br)cc2)n(C)c2ccccc12 returned TDP1 cell CPT inconclusive, ClpP mod -6.6%, IL1B secr inh 11.0, TDP1 cell noCPT inconclusive, DRD3 agonist -16.5 and DRD3 antagonist -18.3.
For CCOC(=O)c1ccc(NC(=O)NCc2ccccc2OC)cc1 the results were TDP1 cell CPT 3.7%, IL1B secr inh -1.1, TDP1 cell noCPT -26.5%, DRD3 agonist -9.2 and DRD3 antagonist -19.0.
`Fc1ccc(Br)cc1C1C=C(c2cccnc2)Nc2ncnn21` (stereo not drawn) gave TDP1 cell CPT 16.4µM*, ClpP mod -7.2%, IL1B secr inh 28.7, TDP1 cell noCPT 16.4µM*, DRD3 agonist -0.4 and DRD3 antagonist 3.7.
Screening COc1ccc(NC(=S)N(CCCN2CCCCC2)Cc2cccs2)cc1 returned TDP1 cell CPT 1.1%, ClpP mod 2.3%, IL1B secr inh -10.5, TDP1 cell noCPT inconclusive, DRD3 agonist -32.4 and DRD3 antagonist -86.5*.
For C=CCc1cccc(CNc2ccc(Br)cc2)c1O the results were TDP1 cell CPT -7.6%, ClpP mod 0.2%, IL1B secr inh -11.2, TDP1 cell noCPT inconclusive, DRD3 agonist 0.1 and DRD3 antagonist 20.6.
`O=C(NCc1ccc(F)cc1)C(Cc1ccccc1)n1cccc1` (stereo not drawn) gave TDP1 cell CPT inconclusive, ClpP mod 1.0%, IL1B secr inh 0.0, TDP1 cell noCPT -36.2%, DRD3 agonist -0.4 and DRD3 antagonist -14.8.
For CN(C)c1ccc(C2Nc3cccc4cccc(c34)N2)cc1 the results were TDP1 cell CPT inconclusive, ClpP mod -7.0%, IL1B secr inh 9.7, TDP1 cell noCPT 23.1µM*, DRD3 agonist -1.4 and DRD3 antagonist -12.7.
O=C(/C=C\c1ccccc1)Nc1ccc(NC(=O)c2ccco2)cc1 was read as TDP1 cell CPT 11.6µM*, IL1B secr inh 48.7, TDP1 cell noCPT 23.1µM*, DRD3 agonist 1.5 and DRD3 antagonist 5.3.
Screening Cc1ccc(/C=C/C(=O)c2c(C)cc(C)[nH]c2=O)cc1 returned TDP1 cell CPT 8.91µM*, ClpP mod -0.2%, IL1B secr inh -94.3*, TDP1 cell noCPT 11.2µM*, DRD3 agonist -10.0 and DRD3 antagonist -10.1.
Screening OC[C@H]1O[C@@](CO)(O[C@H]2O[C@H](CO)[C@@H](O)[C@H](O)[C@H]2O)[C@@H](O)[C@@H]1O returned TDP1 cell CPT 6.0%, TDP1 cell noCPT 0.0% and DRD3 agonist 6.5.

From PubChem
